The values below come from the supplement of paper PMC7366291.

What all share (settings): 25 µM; exposure: 24-48 hpf
In assay [1] the test system is Danio rerio Tg(wt1b:EGFP) embryo, pronephros. Nature of the assay: glomerular separation, fold change vs DMSO control; higher = glomeruli further apart (abnormal). In outline:
(§1)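 In HEPES-buffered E3 with 0.003% PTU and 0.5% DMSO, dechorionated Tg(wt1b:EGFP) zebrafish embryos were exposed to 25 μM compound from 24 to 48 hpf at 28.5°C. Pronephroi were then imaged dorsally at 470 nm in 10 z-slices, in 96-well plates filled with agarose. On maximum projections, a Fiji macro turned 16 manually placed reference points into distances and angles, and values more than 2 SD from the feature mean were excluded. Features are fold changes relative to the mean of DMSO-treated embryos from the same day.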

Assay [2] has the same test system. The assay is described as follows: glomerular width (mean of left and right), fold change vs DMSO control; higher = wider glomerulus. In outline:
as §1

Assay [3] has the same test system. The assay is described as follows: pronephric angle neck segment to proximal convoluted tubule (mean of left and right), fold change vs DMSO control; higher = larger pronephric angle. In outline: as §1
Assay [4] has the same test system. Nature of the assay: fraction of imaged embryos annotated as normal kidney; higher = less nephrotoxic; extreme values may be limits of the assay. In outline: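 Dechorionated Tg(wt1b:EGFP) zebrafish embryos were exposed in 12-well plates to 25 μM compound in 0.5% DMSO, 5 mM HEPES-buffered E3 with 0.003% PTU, from 24 to 48 hpf at 28.5°C. Tricaine-anaesthetised larvae were oriented dorsally in agarose-filled 96-well plates, and pronephroi were imaged by widefield fluorescence (470 nm, 10 z-slices). Each embryo was manually annotated from maximum projections. The read-out is the fraction of embryos per treatment assigned to the normal-kidney category.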

Molecules are shown by their SMILES. Counter-ions that a name gives are not always drawn. ± gives the standard deviation or the standard deviation of the averaged measurements.

In assay [1], `CCOC(=O)N1CCC(=C2c3ccc(Cl)cc3CCc3cccnc32)CC1` [Loratadine] gave a glomerular separation of 1.4 ± 0.98. The glomerular width in assay [2] is 0.989 ± 0.055. Besides, the “pronephric angle neck segment” value in assay [3] is 1.1 ± 0.021.

In assay [1], `O=C(O)COCCN1CCN(C(c2ccccc2)c2ccc(Cl)cc2)CC1` (centres undefined) [Cetirizine dihydrochloride] yielded a glomerular separation of 0.855 ± 0.18. Moreover, the glomerular width in assay [2] is 1.09 ± 0.012. Further, the “fraction of imaged embryos annotated as normal kidney” value (“fraction of imaged embryos annotated” for short) in assay [4] came to 1. Besides, the “pronephric angle neck segment” value in assay [3] amounted to 1.03 ± 0.011.

Take `N[C@@H](Cc1cc(I)c(Oc2ccc(O)c(I)c2)c(I)c1)C(=O)O` [Liothyronine]: the glomerular separation in assay [1] was 0.912 ± 0.45. The same compound had a glomerular width in assay [2] of 0.9338 ± 0.0093. Besides, the “pronephric angle neck segment” value in assay [3] was determined as 1.01 ± 0.018.

With `Nc1ccc(O)c(C(=O)O)c1` [Mesalamine], in assay [1], the glomerular separation stood at 1.23 ± 0.36. The compound also showed a glomerular width in assay [2] of 0.956 ± 0.032. Also, the “fraction of imaged embryos annotated” value in assay [4] was found to be 0.917. The “pronephric angle neck segment” value in assay [3] came out at 0.971 ± 0.018.

As for `CC(C)(C)NC(=O)[C@@H]1C[C@@H]2CCCC[C@@H]2CN1C[C@@H](O)[C@H](Cc1ccccc1)NC(=O)[C@H](CC(N)=O)NC(=O)c1ccc2ccccc2n1` [Saquinavir mesylate], the glomerular separation in assay [1] was 1.08 ± 0.35. This compound also showed a glomerular width in assay [2] of 1.04 ± 0.085. Also, the “fraction of imaged embryos annotated” value in assay [4] is 0.909. Moreover, the “pronephric angle neck segment” value in assay [3] was found to be 0.977 ± 0.016.

`CCCCC(=O)O[C@H]1CC[C@H]2[C@@H]3CCc4cc(O)ccc4[C@H]3CC[C@]12C` [Estradiol Valerate] had a glomerular separation in assay [1] of 1.02 ± 0.37. In addition, the glomerular width in assay [2] was found to be 0.925 ± 0.016. The “fraction of imaged embryos annotated” value in assay [4] is 0.583. In addition, in assay [3], the “pronephric angle neck segment” value was found to be 1.134 ± 0.0028.

Take `C[N+](C)(C)CCOC(N)=O` [Carbachol]: the glomerular separation in assay [1] came to 0.868 ± 0.25. Further, in assay [2], the glomerular width worked out at 1 ± 0.013. For the same compound, in assay [4], the “fraction of imaged embryos annotated” value was found to be 0.667. The “pronephric angle neck segment” value in assay [3] was 1.01 ± 0.047.

`Cc1cc(C(C)(C)C)cc(C)c1CC1=NCCN1` [Xylometazoline hydrochloride] yielded a glomerular separation in assay [1] of 1.11 ± 0.42. In addition, the glomerular width in assay [2] is 0.948 ± 0.05. For the same compound, in assay [4], the “fraction of imaged embryos annotated” value was found to be 1. In assay [3], the “pronephric angle neck segment” value worked out at 1 ± 0.012.

As for `CCCCC1C(=O)N(c2ccccc2)N(c2ccccc2)C1=O` [Phenylbutazone], the glomerular separation in assay [1] came to 5.01 ± 1.6. The compound also displayed a glomerular width in assay [2] of 0.552 ± 0.0084. Further, the “fraction of imaged embryos annotated” value in assay [4] worked out at 0. Also, the “pronephric angle neck segment” value in assay [3] came to 1.67 ± 0.032.

The compound `CCCOc1cc(N)ccc1C(=O)OCCN(CC)CC` [Propoxycaine hydrochloride] had a glomerular separation in assay [1] of 0.859 ± 0.24. Moreover, in assay [2], the glomerular width was 0.982 ± 0.023. In addition, in assay [4], the “fraction of imaged embryos annotated” value turned out to be 0.917. In addition, the “pronephric angle neck segment” value in assay [3] is 1.01 ± 0.023.

With `COc1cccc2c1C(=O)c1c(O)c3c(c(O)c1C2=O)C[C@@](O)(C(=O)CO)C[C@@H]3O[C@H]1C[C@H](N)[C@H](O)[C@H](C)O1` [Doxorubicin hydrochloride], the glomerular separation in assay [1] was determined as 1.19 ± 0.75. The glomerular width in assay [2] came out at 0.959 ± 0.11. The “fraction of imaged embryos annotated” value in assay [4] was 0.75. The “pronephric angle neck segment” value in assay [3] came to 0.9779 ± 0.0016.

`CN1CCOC(c2ccccc2)c2ccccc2C1` (centres undefined) [Nefopam hydrochloride]: the glomerular separation in assay [1] amounted to 0.828 ± 0.19. Moreover, in assay [2], the glomerular width was 0.982 ± 0.05. Also, the “fraction of imaged embryos annotated” value in assay [4] amounted to 0.909. The “pronephric angle neck segment” value in assay [3] worked out at 1.02 ± 0.012.

Regarding `CCN(CC)CCCC(C)Nc1ccnc2cc(Cl)ccc12` (centres undefined) [Chloroquine diphosphate], the glomerular separation in assay [1] came to 1.16 ± 0.51. For the same compound, the glomerular width in assay [2] worked out at 0.959 ± 0.049. The “fraction of imaged embryos annotated” value in assay [4] is 1. For the same compound, the “pronephric angle neck segment” value in assay [3] was 0.991 ± 0.019.

In assay [1], `COc1ccc(CC(C)NCC(O)c2ccc(O)c(NC=O)c2)cc1` (centres undefined) [Formoterol fumarate] gave a glomerular separation of 0.928 ± 0.31. Besides, the glomerular width in assay [2] was determined as 0.97 ± 0.051. Further, the “fraction of imaged embryos annotated” value in assay [4] is 0.917. Moreover, the “pronephric angle neck segment” value in assay [3] turned out to be 1.05 ± 0.034.

Compound `C[C@@H]1C[C@H]2[C@@H]3C[C@H](F)C4=CC(=O)C=C[C@]4(C)[C@@]3(Cl)[C@@H](O)C[C@]2(C)[C@H]1C(=O)COC(=O)C(C)(C)C` [Clocortolone pivalate] gave a glomerular separation in assay [1] of 1.59 ± 0.52. Further, the glomerular width in assay [2] was 1.26 ± 0.019. The “fraction of imaged embryos annotated” value in assay [4] worked out at 0.167. Also, the “pronephric angle neck segment” value in assay [3] is 1.077 ± 0.009.

The compound `Nc1ccc(S(=O)(=O)Nc2ccccn2)cc1` [Sulfapyridine] gave a glomerular separation in assay [1] of 0.906 ± 0.35. The glomerular width in assay [2] is 1.07 ± 0.03. The “fraction of imaged embryos annotated” value in assay [4] came to 0.75. The “pronephric angle neck segment” value in assay [3] was 1 ± 0.083.

Take `Cc1cccn2c(=O)c(-c3nnn[nH]3)cnc12` [Pemirolast potassium]: in assay [1], the glomerular separation is 1.25 ± 0.38. The same compound showed a glomerular width in assay [2] of 0.89 ± 0.062. Further, the “fraction of imaged embryos annotated” value in assay [4] was 1. Further, the “pronephric angle neck segment” value in assay [3] worked out at 0.99 ± 0.042.

Regarding `C#C[C@]1(O)CC[C@H]2[C@@H]3CCC4=C(CCC(=O)C4)[C@H]3CC[C@@]21C` [Norethynodrel], the glomerular separation in assay [1] came to 1.17 ± 0.41. Also, the glomerular width in assay [2] worked out at 0.9892 ± 0.0088. Besides, the “fraction of imaged embryos annotated” value in assay [4] came out at 0.667. In assay [3], the “pronephric angle neck segment” value was 0.984 ± 0.06.

In assay [1], `OCCN1CCN(CCCN2c3ccccc3C=Cc3ccccc32)CC1` [Opipramol dihydrochloride] yielded a glomerular separation of 0.662 ± 0.23. The glomerular width in assay [2] came to 1.1 ± 0.043. Besides, the “fraction of imaged embryos annotated” value in assay [4] was 0.75. Moreover, the “pronephric angle neck segment” value in assay [3] was 1.02 ± 0.076.

In assay [1], `CCc1ccc(CCOc2ccc(CC3SC(=O)NC3=O)cc2)nc1` (centres undefined) [Pioglitazone] showed a glomerular separation of 1.48 ± 0.83. Moreover, the glomerular width in assay [2] came out at 1.03 ± 0.0063. For the same compound, in assay [4], the “fraction of imaged embryos annotated” value came to 0.75. In addition, the “pronephric angle neck segment” value in assay [3] came to 1.03 ± 0.018.

With `CCN(CC)CCNC(=O)c1ccc(N)cc1` [Procainamide hydrochloride], the glomerular separation in assay [1] was 0.95 ± 0.48. This compound also returned a glomerular width in assay [2] of 1.11 ± 0.027. Further, in assay [4], the “fraction of imaged embryos annotated” value worked out at 0.455. Further, the “pronephric angle neck segment” value in assay [3] is 1.1 ± 0.22.

As to `CC(C)NNC(=O)c1ccncc1` [Iproniazide phosphate], in assay [1], the glomerular separation is 0.735 ± 0.21. This compound yielded a glomerular width in assay [2] of 1.03 ± 0.024. Besides, in assay [4], the “fraction of imaged embryos annotated” value is 1. In addition, the “pronephric angle neck segment” value in assay [3] was found to be 0.9788 ± 0.0054.

`NCCCCCC(=O)O` [Aminocaproic acid]: the glomerular separation in assay [1] is 0.833 ± 0.35. In assay [2], this compound displayed a glomerular width of 0.961 ± 0.022. Besides, the “fraction of imaged embryos annotated” value in assay [4] was 1. Further, the “pronephric angle neck segment” value in assay [3] is 1.02 ± 0.055.

`COc1cc(C(=O)NC2CCCNC2)cc(OC)c1OC` (centres undefined) [Troxipide] had a glomerular separation in assay [1] of 1.14 ± 0.54. The glomerular width in assay [2] is 0.976 ± 0.011. In addition, the “fraction of imaged embryos annotated” value in assay [4] turned out to be 0.917. Also, the “pronephric angle neck segment” value in assay [3] is 0.953 ± 0.027.

Turning to `CCOC(=O)[C@H](CCc1ccccc1)N[C@H]1CCc2ccccc2N(CC(=O)O)C1=O` [Benazepril hydrochloride], in assay [1], the glomerular separation was found to be 0.73 ± 0.18. In assay [2], this compound yielded a glomerular width of 1.05 ± 0.023. For the same compound, the “fraction of imaged embryos annotated” value in assay [4] was found to be 0.75. Besides, the “pronephric angle neck segment” value in assay [3] was 0.964 ± 0.087.

For the compound `Cc1cc2cc3c(C)cc(=O)oc3c(C)c2o1` [Trioxsalen], the glomerular separation in assay [1] turned out to be 0.97 ± 0.24. In assay [2], the glomerular width came out at 1.019 ± 0.01. The “fraction of imaged embryos annotated” value in assay [4] worked out at 0.917. In addition, the “pronephric angle neck segment” value in assay [3] is 1.03 ± 0.049.

`Cc1cccc(Nc2ccccc2C(=O)O)c1C` [Mefenamic acid] displayed a glomerular separation in assay [1] of 5.08 ± 1.4. The compound also showed a glomerular width in assay [2] of 0.617 ± 0.064. Also, the “fraction of imaged embryos annotated” value in assay [4] amounted to 0. Besides, in assay [3], the “pronephric angle neck segment” value came out at 1.63 ± 0.059.

For the compound `c1ccc2c(CC3=NCCN3)cccc2c1` [Naphazoline hydrochloride], the glomerular separation in assay [1] was 1.17 ± 0.54. The compound further showed a glomerular width in assay [2] of 1 ± 0.0079. The “fraction of imaged embryos annotated” value in assay [4] amounted to 1. The “pronephric angle neck segment” value in assay [3] came out at 1.006 ± 0.0059.

`Nc1nc(CC(=O)Nc2ccc(CCNC[C@H](O)c3ccccc3)cc2)cs1` [Mirabegron] returned a glomerular separation in assay [1] of 0.841 ± 0.26. For the same compound, in assay [2], the glomerular width amounted to 1.04 ± 0.067. For the same compound, the “fraction of imaged embryos annotated” value in assay [4] was 0.833. Besides, the “pronephric angle neck segment” value in assay [3] is 0.965 ± 0.014.
